The text below walks through data of a collection of fitness landscapes (doi:10.1016/j.celrep.2020.107928).

B1: Caulobacter ParB omega fusion; a variant is named by its letters at X, in order, B8GW30 (parent)
chain: MESVVVGEPGMSEGRRGLGRGLSALLGEVDAAPAQAPGEQLGGSREAPIEILQRNPDQPRRTFREEDLEDLSNSIREKGVLQPILVRPSPDTAGEYQIVAGERAWRAAQRAGLKTVPIMVRELDDLAVLEIGIIENVQRADLNVLEEALSYKVLMEKFERTQENIAQTIGKSXSHVANXMRLLXLPDEVQSYLVSGELTAXHARAIAAAADPVALAKQIIEGGLSVRETEALARKAPNLSAGKSKGGRPPRVKDTDTQALESDLSSVLGLDVSIDHRGSTGTLTITYATLEQLDDLCNRLTRGI

The full ranking holds about 81,000 sequences; the median of “one-hybrid fitness for binding parS DNA” is about -0.17, and the highest 2% start at about 0.51. The sample holds the highest values, similar sequences and a random draw of the others, so the mix is not that of the screen.

The variants in this test derive from B1. As to the kind of experiment: one-hybrid fitness for binding parS DNA (scaled: cognate 1, non-cognate 0); higher = stronger binding. The note with it: with parS DNA site. Put shortly:
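Selection: bacterial one-hybrid in E. coli USO, HIS3 reporter with the site 19 bp from the promoter, 48 hours at 37°C on M9-minus-histidine plus 0.1 mM IPTG and 5 mM 3-AT. Libraries were Caulobacter ParB with four randomised specificity codons, sequenced on Illumina before and after selection. Fitness is the rescaled log change in variant-to-wild-type read ratio, anchored to the cognate and non-cognate sites.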
In the case of HKTR, the “one-hybrid fitness for binding parS DNA” value was ≤ 0.2.

KKHM: the “one-hybrid fitness for binding parS DNA” value is ≤ 0.2.

In the case of RSHA, the “one-hybrid fitness for binding parS DNA” value turned out to be 0.592.

As for RPHA, the “one-hybrid fitness for binding parS DNA” value was ≤ 0.2.

For the variant RCHA, the “one-hybrid fitness for binding parS DNA” value turned out to be 0.626.

For the variant RLHA, the “one-hybrid fitness for binding parS DNA” value is 0.592.

Take RAHA: the “one-hybrid fitness for binding parS DNA” value is 0.613.

On to RGHA, for which the “one-hybrid fitness for binding parS DNA” value was 0.238.

In the case of DLHA, the “one-hybrid fitness for binding parS DNA” value was ≤ 0.2.

For the variant RNHA, the “one-hybrid fitness for binding parS DNA” value worked out at 0.438.

Take RWHA: the “one-hybrid fitness for binding parS DNA” value amounted to 0.378.

Turning to RDHA, the “one-hybrid fitness for binding parS DNA” value was ≤ 0.2.

Turning to NAHA, the “one-hybrid fitness for binding parS DNA” value is ≤ 0.2.

As for LRPS, the “one-hybrid fitness for binding parS DNA” value is ≤ 0.2.

As to RCFW, the “one-hybrid fitness for binding parS DNA” value worked out at 0.256.

Turning to MCTC, the “one-hybrid fitness for binding parS DNA” value was ≤ 0.2.

As to CVPM, the “one-hybrid fitness for binding parS DNA” value is ≤ 0.2.

As to SGES, the “one-hybrid fitness for binding parS DNA” value was ≤ 0.2.

Turning to ADNQ, the “one-hybrid fitness for binding parS DNA” value was ≤ 0.2.

With SFPL, the “one-hybrid fitness for binding parS DNA” value is ≤ 0.2.

Consider TQVG, for which the “one-hybrid fitness for binding parS DNA” value was ≤ 0.2.

On to TFSM, for which the “one-hybrid fitness for binding parS DNA” value is ≤ 0.2.

For PVIS, the “one-hybrid fitness for binding parS DNA” value is ≤ 0.2.

On to RMHA, for which the “one-hybrid fitness for binding parS DNA” value was determined as 0.603.

As for AFHA, the “one-hybrid fitness for binding parS DNA” value is ≤ 0.2.

For the variant RFHA, the “one-hybrid fitness for binding parS DNA” value amounted to 0.53.

For the variant DMHA, the “one-hybrid fitness for binding parS DNA” value was ≤ 0.2.

Regarding RTHA, the “one-hybrid fitness for binding parS DNA” value was 0.61.

For RHHA, the “one-hybrid fitness for binding parS DNA” value came to 0.526.

Consider PFHA, for which the “one-hybrid fitness for binding parS DNA” value was ≤ 0.2.

Regarding DTHA, the “one-hybrid fitness for binding parS DNA” value was ≤ 0.2.

Regarding NTHA, the “one-hybrid fitness for binding parS DNA” value was ≤ 0.2.

On to VHWV, for which the “one-hybrid fitness for binding parS DNA” value was ≤ 0.2.

CRAC: the “one-hybrid fitness for binding parS DNA” value is ≤ 0.2.

Consider QHLA, for which the “one-hybrid fitness for binding parS DNA” value is ≤ 0.2.

As to DKPG, the “one-hybrid fitness for binding parS DNA” value was ≤ 0.2.

In the case of IKTN, the “one-hybrid fitness for binding parS DNA” value is ≤ 0.2.

As to AQFC, the “one-hybrid fitness for binding parS DNA” value is ≤ 0.2.

In the case of TGAE, the “one-hybrid fitness for binding parS DNA” value was ≤ 0.2.

Regarding RVFK, the “one-hybrid fitness for binding parS DNA” value was ≤ 0.2.

For RVFP, the “one-hybrid fitness for binding parS DNA” value is ≤ 0.2.

Take RVAM: the “one-hybrid fitness for binding parS DNA” value is 0.329.

With RVAG, the “one-hybrid fitness for binding parS DNA” value amounted to 0.999.

Take RVFG: the “one-hybrid fitness for binding parS DNA” value came out at 0.993.

For RVAY, the “one-hybrid fitness for binding parS DNA” value is 0.464.

On to GARV, for which the “one-hybrid fitness for binding parS DNA” value is ≤ 0.2.

Turning to QRMF, the “one-hybrid fitness for binding parS DNA” value was ≤ 0.2.

As for NRTA, the “one-hybrid fitness for binding parS DNA” value was ≤ 0.2.

As for NTTA, the “one-hybrid fitness for binding parS DNA” value is ≤ 0.2.

In the case of DTTA, the “one-hybrid fitness for binding parS DNA” value was ≤ 0.2.

Consider RTTA, for which the “one-hybrid fitness for binding parS DNA” value was 0.612.

As to RYTA, the “one-hybrid fitness for binding parS DNA” value was determined as 0.582.

Take RQTA: the “one-hybrid fitness for binding parS DNA” value worked out at 0.574.

For the variant NQTA, the “one-hybrid fitness for binding parS DNA” value was ≤ 0.2.

On to KQTA, for which the “one-hybrid fitness for binding parS DNA” value was ≤ 0.2.

Regarding EYTA, the “one-hybrid fitness for binding parS DNA” value is ≤ 0.2.

Take DRTA: the “one-hybrid fitness for binding parS DNA” value was ≤ 0.2.

As for RRTA, the “one-hybrid fitness for binding parS DNA” value worked out at 0.656.

For the variant NYTA, the “one-hybrid fitness for binding parS DNA” value is ≤ 0.2.

Turning to FTDF, the “one-hybrid fitness for binding parS DNA” value is ≤ 0.2.

For the variant KGIS, the “one-hybrid fitness for binding parS DNA” value is ≤ 0.2.

Consider VCHR, for which the “one-hybrid fitness for binding parS DNA” value was ≤ 0.2.

As for EKES, the “one-hybrid fitness for binding parS DNA” value is ≤ 0.2.

Regarding KHQG, the “one-hybrid fitness for binding parS DNA” value was ≤ 0.2.

Consider LHTY, for which the “one-hybrid fitness for binding parS DNA” value was ≤ 0.2.

DYTC: the “one-hybrid fitness for binding parS DNA” value was ≤ 0.2.

Regarding APHT, the “one-hybrid fitness for binding parS DNA” value was ≤ 0.2.

For the variant YEEE, the “one-hybrid fitness for binding parS DNA” value was ≤ 0.2.

Take RHTA: the “one-hybrid fitness for binding parS DNA” value was 0.516.

Regarding RKTA, the “one-hybrid fitness for binding parS DNA” value amounted to 0.746.

RNTA: the “one-hybrid fitness for binding parS DNA” value stood at 0.473.

For the variant RMTA, the “one-hybrid fitness for binding parS DNA” value was 0.6.

With RETA, the “one-hybrid fitness for binding parS DNA” value was ≤ 0.2.

RSTA: the “one-hybrid fitness for binding parS DNA” value was determined as 0.578.

For RGTA, the “one-hybrid fitness for binding parS DNA” value is 0.376.

On to RDTA, for which the “one-hybrid fitness for binding parS DNA” value is ≤ 0.2.

With NLQR, the “one-hybrid fitness for binding parS DNA” value was ≤ 0.2.

Turning to HMPW, the “one-hybrid fitness for binding parS DNA” value was ≤ 0.2.

As for LVSL, the “one-hybrid fitness for binding parS DNA” value was ≤ 0.2.

In the case of QMTR, the “one-hybrid fitness for binding parS DNA” value was ≤ 0.2.

Turning to KAGR, the “one-hybrid fitness for binding parS DNA” value was ≤ 0.2.

As for GRLC, the “one-hybrid fitness for binding parS DNA” value was ≤ 0.2.

Take QTFT: the “one-hybrid fitness for binding parS DNA” value is ≤ 0.2.

Regarding ATQR, the “one-hybrid fitness for binding parS DNA” value is ≤ 0.2.

Take IINN: the “one-hybrid fitness for binding parS DNA” value was ≤ 0.2.

Turning to QNFC, the “one-hybrid fitness for binding parS DNA” value was ≤ 0.2.

On to RITA, for which the “one-hybrid fitness for binding parS DNA” value came out at 0.55.

With RFTA, the “one-hybrid fitness for binding parS DNA” value worked out at 0.541.

DITA: the “one-hybrid fitness for binding parS DNA” value is ≤ 0.2.

Take DFTA: the “one-hybrid fitness for binding parS DNA” value is ≤ 0.2.

As to EFTA, the “one-hybrid fitness for binding parS DNA” value was ≤ 0.2.

In the case of NVTA, the “one-hybrid fitness for binding parS DNA” value is ≤ 0.2.

Take AVTA: the “one-hybrid fitness for binding parS DNA” value is ≤ 0.2.

Consider EITA, for which the “one-hybrid fitness for binding parS DNA” value is ≤ 0.2.

On to RWTA, for which the “one-hybrid fitness for binding parS DNA” value was determined as 0.459.

Take RPTA: the “one-hybrid fitness for binding parS DNA” value is ≤ 0.2.

For the variant RCTA, the “one-hybrid fitness for binding parS DNA” value amounted to 0.609.

In the case of RVTA, the “one-hybrid fitness for binding parS DNA” value was determined as 0.578.

Turning to GLTC, the “one-hybrid fitness for binding parS DNA” value is ≤ 0.2.

In the case of TSQQ, the “one-hybrid fitness for binding parS DNA” value was ≤ 0.2.

For the variant VYNA, the “one-hybrid fitness for binding parS DNA” value was ≤ 0.2.

As for AYGG, the “one-hybrid fitness for binding parS DNA” value is ≤ 0.2.

Regarding SRQV, the “one-hybrid fitness for binding parS DNA” value was ≤ 0.2.

Turning to FRFR, the “one-hybrid fitness for binding parS DNA” value was ≤ 0.2.

As to ACAI, the “one-hybrid fitness for binding parS DNA” value was ≤ 0.2.

Consider TPWT, for which the “one-hybrid fitness for binding parS DNA” value was ≤ 0.2.

For the variant GHMG, the “one-hybrid fitness for binding parS DNA” value was ≤ 0.2.

In the case of PGAS, the “one-hybrid fitness for binding parS DNA” value is ≤ 0.2.

Regarding DATA, the “one-hybrid fitness for binding parS DNA” value was ≤ 0.2.

As to RATA, the “one-hybrid fitness for binding parS DNA” value was 0.586.

In the case of DLTA, the “one-hybrid fitness for binding parS DNA” value was ≤ 0.2.

On to RLTA, for which the “one-hybrid fitness for binding parS DNA” value worked out at 0.599.

In the case of NLTA, the “one-hybrid fitness for binding parS DNA” value was ≤ 0.2.

Take HHAP: the “one-hybrid fitness for binding parS DNA” value is ≤ 0.2.

As for NDPH, the “one-hybrid fitness for binding parS DNA” value was ≤ 0.2.

Regarding RCLD, the “one-hybrid fitness for binding parS DNA” value was ≤ 0.2.

In the case of KLRG, the “one-hybrid fitness for binding parS DNA” value is ≤ 0.2.

With RIAT, the “one-hybrid fitness for binding parS DNA” value stood at 0.885.

As for RIFT, the “one-hybrid fitness for binding parS DNA” value was 0.834.

RIAQ: the “one-hybrid fitness for binding parS DNA” value is ≤ 0.2.

For RIFF, the “one-hybrid fitness for binding parS DNA” value worked out at 0.297.

RIAM: the “one-hybrid fitness for binding parS DNA” value was found to be 0.367.

As for RIFR, the “one-hybrid fitness for binding parS DNA” value was ≤ 0.2.

With QSSH, the “one-hybrid fitness for binding parS DNA” value was ≤ 0.2.

In the case of PVNK, the “one-hybrid fitness for binding parS DNA” value was ≤ 0.2.

Regarding RQKP, the “one-hybrid fitness for binding parS DNA” value was ≤ 0.2.

For the variant RQKD, the “one-hybrid fitness for binding parS DNA” value is ≤ 0.2.

Turning to RQVN, the “one-hybrid fitness for binding parS DNA” value worked out at 0.316.

For the variant RQKS, the “one-hybrid fitness for binding parS DNA” value came out at 0.864.

As to RQVY, the “one-hybrid fitness for binding parS DNA” value was determined as 0.375.

On to RQVD, for which the “one-hybrid fitness for binding parS DNA” value was ≤ 0.2.

Regarding RQYY, the “one-hybrid fitness for binding parS DNA” value amounted to 0.494.

Turning to RQVS, the “one-hybrid fitness for binding parS DNA” value was found to be 0.937.

With RQKY, the “one-hybrid fitness for binding parS DNA” value came to 0.581.

As for TGHV, the “one-hybrid fitness for binding parS DNA” value is ≤ 0.2.

GPHD: the “one-hybrid fitness for binding parS DNA” value is ≤ 0.2.

With RACY, the “one-hybrid fitness for binding parS DNA” value was determined as 0.435.

Turning to RANQ, the “one-hybrid fitness for binding parS DNA” value was ≤ 0.2.

Take RARG: the “one-hybrid fitness for binding parS DNA” value was found to be 0.956.

Turning to RACF, the “one-hybrid fitness for binding parS DNA” value was found to be 0.228.

With RANE, the “one-hybrid fitness for binding parS DNA” value is ≤ 0.2.

With RAYG, the “one-hybrid fitness for binding parS DNA” value turned out to be 1.01.

For the variant RANG, the “one-hybrid fitness for binding parS DNA” value worked out at 1.

As to RARP, the “one-hybrid fitness for binding parS DNA” value is ≤ 0.2.

On to RAYD, for which the “one-hybrid fitness for binding parS DNA” value was ≤ 0.2.

Take RACG: the “one-hybrid fitness for binding parS DNA” value was 0.971.

With RAYH, the “one-hybrid fitness for binding parS DNA” value was ≤ 0.2.

In the case of RARD, the “one-hybrid fitness for binding parS DNA” value was ≤ 0.2.

For PSYN, the “one-hybrid fitness for binding parS DNA” value is ≤ 0.2.

For WIKS, the “one-hybrid fitness for binding parS DNA” value is ≤ 0.2.

For SDEV, the “one-hybrid fitness for binding parS DNA” value was ≤ 0.2.

Regarding WGFG, the “one-hybrid fitness for binding parS DNA” value is ≤ 0.2.

PYGM: the “one-hybrid fitness for binding parS DNA” value is ≤ 0.2.
